Test results reported in the supplement of paper PMC10849652.
The full data set covers some 8,800 targets. This sample favours those with a hit. About 0.5% of all pairs of compound and target were hits. Values without a mark were called inactive.

Key:
Assay in all cases: log2 fold change, soluble protein after heating vs DMSO (PISA); higher = thermal stabilisation; K562 lysate, 10 uM; active = over 0.2 and 3.5 SD of the protein, either way, in both replicates (recomputed)
vemurafenib = compound: CCCS(=O)(=O)Nc1ccc(F)c(C(=O)c2c[nH]c3ncc(-c4ccc(Cl)cc4)cc23)c1F [vemurafenib]
Procedure, shortened: (§1)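 Soluble protein was defined as the supernatant remaining after 21,000xg for 90 min, following pooling of heated aliquots and adjustment to 0.5% NP-40 at 4°C. Before that, crude K562 extract at 1 mg/mL protein in PBS pH 7.4 with 1 mM MgCl2 was treated with 10 μM compound for 30 min and heated for 3 min across 48°C-58°C. Quantification used TMTpro 16plex LC-MS/MS with channel sums equalised, and values are log-two fold changes in thermal stability relative to solvent controls from duplicates.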

[1] = compound: CCCS(=O)(=O)Nc1ccc(F)c(C(=O)c2c[nH]c3ncc(Cl)cc23)c1F
Procedure, shortened: as §1

barasertib = compound: CCN(CCCOc1ccc2c(Nc3cc(CC(=O)Nc4cccc(F)c4)[nH]n3)ncnc2c1)CCOP(=O)(O)O [barasertib]
Procedure, shortened: as §1

[2] = compound: CC[C@@H]1C(=O)N(C)c2cnc(Nc3ccc(C(=O)NC4CCN(C)CC4)cc3OC)nc2N1C1CCCC1
Procedure, shortened: as §1

volasertib = compound: CC[C@@H]1C(=O)N(C)c2cnc(Nc3ccc(C(=O)N[C@H]4CC[C@H](N5CCN(CC6CC6)CC5)CC4)cc3OC)nc2N1C(C)C [volasertib]
Procedure, shortened: as §1

[3] = compound: CCn1c(C(=O)N(C2CC2)C2CC2)cc2c3c(ncn3C)c(Nc3cc(C)n(C)n3)nc21
Procedure, shortened: as §1

[4] = compound: CCn1cc(-c2ccnc3[nH]c(-c4cccc(CN(C)C)c4)cc23)c(-c2ccc(NC(=O)N(C)C)cc2)n1
Procedure, shortened: as §1

[5] = compound: CN1CCC(CNc2ccc3ncc(-c4cccc(OC(F)(F)F)c4)n3n2)CC1
Procedure, shortened: as §1

saracatinib = compound: CN1CCN(CCOc2cc(OC3CCOCC3)c3c(Nc4c(Cl)ccc5c4OCO5)ncnc3c2)CC1 [saracatinib]
Procedure, shortened: as §1

sotrastaurin = compound: CN1CCN(c2nc(C3=C(c4c[nH]c5ccccc45)C(=O)NC3=O)c3ccccc3n2)CC1 [sotrastaurin]
Procedure, shortened: as §1

UniProt Q5SRE5, sequence (Q5SRE5 whole entry, looked up): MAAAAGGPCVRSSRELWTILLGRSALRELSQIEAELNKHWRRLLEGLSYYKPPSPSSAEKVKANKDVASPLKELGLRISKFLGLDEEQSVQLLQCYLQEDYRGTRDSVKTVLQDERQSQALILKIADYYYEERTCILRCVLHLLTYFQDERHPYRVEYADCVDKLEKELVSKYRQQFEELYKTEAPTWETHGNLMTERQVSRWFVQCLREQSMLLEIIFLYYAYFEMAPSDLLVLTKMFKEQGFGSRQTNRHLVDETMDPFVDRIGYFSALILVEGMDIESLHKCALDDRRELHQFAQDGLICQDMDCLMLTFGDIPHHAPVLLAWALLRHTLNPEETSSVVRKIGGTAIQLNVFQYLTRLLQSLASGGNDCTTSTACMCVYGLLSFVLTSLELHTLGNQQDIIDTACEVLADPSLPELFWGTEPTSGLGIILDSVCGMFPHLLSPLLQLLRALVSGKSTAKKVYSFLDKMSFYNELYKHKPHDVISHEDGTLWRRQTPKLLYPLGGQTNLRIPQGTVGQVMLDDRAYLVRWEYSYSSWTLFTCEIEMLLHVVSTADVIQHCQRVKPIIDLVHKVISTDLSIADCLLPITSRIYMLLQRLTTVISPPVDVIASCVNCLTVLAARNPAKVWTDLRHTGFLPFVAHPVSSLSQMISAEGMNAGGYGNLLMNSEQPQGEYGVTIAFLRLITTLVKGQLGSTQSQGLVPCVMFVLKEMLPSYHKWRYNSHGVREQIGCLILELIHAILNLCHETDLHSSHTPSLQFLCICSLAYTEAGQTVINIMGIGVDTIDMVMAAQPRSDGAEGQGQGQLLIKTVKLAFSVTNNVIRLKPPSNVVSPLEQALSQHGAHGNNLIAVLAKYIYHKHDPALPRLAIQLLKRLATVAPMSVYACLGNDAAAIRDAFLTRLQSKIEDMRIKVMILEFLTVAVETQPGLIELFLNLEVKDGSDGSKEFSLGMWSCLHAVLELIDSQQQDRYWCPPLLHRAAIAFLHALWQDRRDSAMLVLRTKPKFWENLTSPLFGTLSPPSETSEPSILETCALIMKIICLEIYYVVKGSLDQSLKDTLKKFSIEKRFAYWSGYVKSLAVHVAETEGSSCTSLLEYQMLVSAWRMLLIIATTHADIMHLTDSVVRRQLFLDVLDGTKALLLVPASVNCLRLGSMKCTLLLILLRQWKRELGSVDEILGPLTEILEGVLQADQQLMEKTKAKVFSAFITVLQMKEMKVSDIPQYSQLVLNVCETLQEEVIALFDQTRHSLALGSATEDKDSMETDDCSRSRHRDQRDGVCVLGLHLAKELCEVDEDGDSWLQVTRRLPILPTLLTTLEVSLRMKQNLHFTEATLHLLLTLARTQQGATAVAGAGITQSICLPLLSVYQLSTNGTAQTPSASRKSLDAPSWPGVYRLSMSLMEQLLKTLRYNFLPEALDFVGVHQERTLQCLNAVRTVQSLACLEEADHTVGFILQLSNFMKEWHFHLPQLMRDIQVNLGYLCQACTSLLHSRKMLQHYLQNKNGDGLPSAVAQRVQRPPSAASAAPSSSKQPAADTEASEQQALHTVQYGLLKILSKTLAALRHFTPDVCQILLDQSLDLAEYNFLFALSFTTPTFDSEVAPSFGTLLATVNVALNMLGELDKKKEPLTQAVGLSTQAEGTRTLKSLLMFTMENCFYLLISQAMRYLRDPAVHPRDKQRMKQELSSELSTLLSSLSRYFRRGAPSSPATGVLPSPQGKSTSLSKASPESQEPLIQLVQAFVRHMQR
UniProt Q15233, sequence (Q15233 whole entry, looked up): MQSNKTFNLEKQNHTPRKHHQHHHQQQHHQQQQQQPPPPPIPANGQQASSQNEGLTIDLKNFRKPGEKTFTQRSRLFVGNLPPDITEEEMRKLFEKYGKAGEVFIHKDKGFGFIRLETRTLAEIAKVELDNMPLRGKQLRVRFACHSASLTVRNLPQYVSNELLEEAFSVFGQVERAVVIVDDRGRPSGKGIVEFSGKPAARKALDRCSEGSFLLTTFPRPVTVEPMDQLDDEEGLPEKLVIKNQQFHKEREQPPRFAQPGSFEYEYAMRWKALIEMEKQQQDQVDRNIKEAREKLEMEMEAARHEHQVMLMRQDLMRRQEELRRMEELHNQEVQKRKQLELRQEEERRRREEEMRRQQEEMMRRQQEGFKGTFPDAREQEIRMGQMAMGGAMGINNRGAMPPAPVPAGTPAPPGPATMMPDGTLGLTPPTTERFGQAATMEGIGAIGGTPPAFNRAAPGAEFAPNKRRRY
UniProt Q96NT1, sequence (Q96NT1 whole entry, looked up): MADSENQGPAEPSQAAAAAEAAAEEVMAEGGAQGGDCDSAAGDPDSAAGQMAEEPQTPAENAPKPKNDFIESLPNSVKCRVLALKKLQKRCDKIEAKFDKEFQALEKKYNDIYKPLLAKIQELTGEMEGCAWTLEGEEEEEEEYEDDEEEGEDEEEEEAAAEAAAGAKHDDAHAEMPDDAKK
UniProt P42695, sequence (P42695 whole entry, looked up): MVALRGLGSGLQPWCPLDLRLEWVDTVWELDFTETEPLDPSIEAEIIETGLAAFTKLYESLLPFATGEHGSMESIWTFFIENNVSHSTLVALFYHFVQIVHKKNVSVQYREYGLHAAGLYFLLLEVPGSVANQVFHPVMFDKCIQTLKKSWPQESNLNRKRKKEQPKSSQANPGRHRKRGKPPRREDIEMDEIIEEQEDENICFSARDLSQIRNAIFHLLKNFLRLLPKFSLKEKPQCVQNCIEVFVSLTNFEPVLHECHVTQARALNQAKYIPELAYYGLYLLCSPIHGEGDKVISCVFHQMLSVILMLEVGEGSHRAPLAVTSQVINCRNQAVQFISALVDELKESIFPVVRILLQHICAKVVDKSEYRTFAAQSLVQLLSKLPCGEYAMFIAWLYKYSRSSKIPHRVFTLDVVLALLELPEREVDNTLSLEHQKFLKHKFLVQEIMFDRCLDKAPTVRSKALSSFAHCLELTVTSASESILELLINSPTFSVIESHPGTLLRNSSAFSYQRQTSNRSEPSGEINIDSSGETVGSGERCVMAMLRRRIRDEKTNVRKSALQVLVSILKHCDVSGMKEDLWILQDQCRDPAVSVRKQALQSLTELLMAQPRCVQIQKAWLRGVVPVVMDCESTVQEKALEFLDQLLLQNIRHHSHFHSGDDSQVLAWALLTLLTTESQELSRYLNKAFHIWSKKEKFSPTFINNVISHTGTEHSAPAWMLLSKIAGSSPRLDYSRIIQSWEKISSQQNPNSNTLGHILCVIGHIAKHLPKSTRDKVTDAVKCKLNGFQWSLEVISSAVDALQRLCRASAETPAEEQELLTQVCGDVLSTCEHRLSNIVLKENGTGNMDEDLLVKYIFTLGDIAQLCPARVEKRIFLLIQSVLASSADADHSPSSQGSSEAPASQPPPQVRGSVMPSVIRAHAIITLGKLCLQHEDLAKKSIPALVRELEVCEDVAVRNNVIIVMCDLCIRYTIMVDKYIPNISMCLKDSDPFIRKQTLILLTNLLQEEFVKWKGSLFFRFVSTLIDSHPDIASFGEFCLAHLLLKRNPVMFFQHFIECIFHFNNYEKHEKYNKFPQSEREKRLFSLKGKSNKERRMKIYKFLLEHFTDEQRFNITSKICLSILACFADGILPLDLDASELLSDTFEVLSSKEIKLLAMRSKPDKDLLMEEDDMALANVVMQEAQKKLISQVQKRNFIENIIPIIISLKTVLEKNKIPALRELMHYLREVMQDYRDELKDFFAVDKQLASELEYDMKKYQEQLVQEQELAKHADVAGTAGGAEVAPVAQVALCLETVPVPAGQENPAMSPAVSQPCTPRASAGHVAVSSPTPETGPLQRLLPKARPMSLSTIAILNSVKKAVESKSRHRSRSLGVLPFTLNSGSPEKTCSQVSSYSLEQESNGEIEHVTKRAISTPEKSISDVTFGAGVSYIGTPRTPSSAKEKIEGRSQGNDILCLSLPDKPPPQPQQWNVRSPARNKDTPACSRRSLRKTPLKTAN
UniProt Q6N063, sequence (Q6N063 whole entry, looked up): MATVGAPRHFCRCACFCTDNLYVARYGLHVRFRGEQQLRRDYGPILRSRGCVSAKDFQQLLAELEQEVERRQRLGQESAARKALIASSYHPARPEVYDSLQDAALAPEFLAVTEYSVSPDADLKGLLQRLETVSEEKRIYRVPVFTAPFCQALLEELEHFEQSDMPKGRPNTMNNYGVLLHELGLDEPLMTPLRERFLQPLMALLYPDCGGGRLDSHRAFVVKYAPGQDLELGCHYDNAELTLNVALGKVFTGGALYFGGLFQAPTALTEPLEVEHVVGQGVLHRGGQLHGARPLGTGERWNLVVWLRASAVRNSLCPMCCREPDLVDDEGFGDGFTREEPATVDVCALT
UniProt P18440, sequence (P18440 whole entry, looked up): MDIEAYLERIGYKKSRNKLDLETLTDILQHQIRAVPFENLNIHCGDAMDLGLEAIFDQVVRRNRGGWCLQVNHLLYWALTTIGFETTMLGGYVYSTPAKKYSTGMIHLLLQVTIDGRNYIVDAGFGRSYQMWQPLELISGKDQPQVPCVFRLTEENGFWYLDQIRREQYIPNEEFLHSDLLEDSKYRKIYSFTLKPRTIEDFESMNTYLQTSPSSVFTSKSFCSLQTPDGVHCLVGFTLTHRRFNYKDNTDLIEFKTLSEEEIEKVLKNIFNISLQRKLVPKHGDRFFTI
UniProt Q9HBL8, sequence (Q9HBL8 whole entry, looked up): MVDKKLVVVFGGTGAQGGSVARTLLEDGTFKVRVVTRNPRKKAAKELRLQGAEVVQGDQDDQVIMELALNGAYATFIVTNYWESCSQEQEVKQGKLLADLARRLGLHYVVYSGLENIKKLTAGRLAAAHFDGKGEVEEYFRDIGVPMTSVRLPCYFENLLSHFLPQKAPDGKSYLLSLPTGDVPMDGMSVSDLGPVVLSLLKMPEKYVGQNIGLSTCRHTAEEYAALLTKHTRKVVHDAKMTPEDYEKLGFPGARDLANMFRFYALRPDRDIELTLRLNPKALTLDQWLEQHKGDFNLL
UniProt O75607, sequence (O75607 whole entry, looked up): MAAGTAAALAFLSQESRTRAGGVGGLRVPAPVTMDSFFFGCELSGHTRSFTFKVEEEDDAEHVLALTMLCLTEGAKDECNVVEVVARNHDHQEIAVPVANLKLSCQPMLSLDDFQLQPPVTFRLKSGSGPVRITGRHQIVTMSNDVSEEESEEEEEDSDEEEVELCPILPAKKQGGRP

| Target | log2 fold change (vemurafenib) | log2 fold change [1] | log2 fold change (barasertib) | log2 fold change [2] | log2 fold change (volasertib) | log2 fold change [3] | log2 fold change [4] | log2 fold change [5] | log2 fold change (saracatinib) | log2 fold change (sotrastaurin) |
| --- | --- | --- | --- | --- | --- | --- | --- | --- | --- | --- |
| NQO1 (UniProt P15559) | -0.014 | 0.026 | 0.163 | -0.097 | -0.082 | -0.023 | -0.067 | -0.035 | 0.155 | 0.034 |
| NCOR2 (UniProt C9J0Q5) | 0.006 | 0.021 | 0.024 | 0.009 | 0.009 | 0.056 | 0.019 | 0.036 | -0.026 | 0.032 |
| OGFOD2 (UniProt Q6N063) | 0.024 | 0.173 | 0.005 | -0.147 | -0.062 | -0.023 | -0.042 | 0.071 | -0.047 | 0.039 |
| MTA3 (UniProt Q9BTC8) | 0.019 | 0.002 | 0.017 | 0.023 | -0.022 | -0.055 | -0.017 | -0.097 | 0.036 | -0.006 |
| NONO (UniProt Q15233) | -0.005 | 0.018 | -0.006 | -0.032 | -0.049 | 0 | 0.076 | -0.043 | 0.004 | -0.015 |
| NMRAL1 (UniProt Q9HBL8) | -0.03 | -0.023 | 0.178 | 0.045 | -0.046 | 0.045 | -0.092 | 0.053 | 0.011 | -0.034 |
| PARD3 (UniProt Q8TEW0) | 0.145 | -0.017 | -0.123 | -0.009 | -0.016 | -0.032 | -0.147 | -0.08 | 0.016 | 0.004 |
| OSGEP (UniProt Q9NPF4) | 0.003 | 0.026 | 0.031 | -0.059 | -0.037 | -0.03 | -0.065 | 0.026 | -0.006 | -0.008 |
| OTUD7B (UniProt Q6GQQ9) | 0.033 | 0.011 | 0.116 | -0.029 | -0.049 | 0.018 | 0.017 | -0.042 | 0.015 | -0.011 |
| NPM3 (UniProt O75607) | 0.052 | 0.03 | -0.065 | 0.058 | -0.015 | -0.007 | -0.376 (active) | 0.158 | -0.023 | 0.025 |
| PAK1 (UniProt Q13153) | -0.013 | 0.001 | -0.001 | -0.002 | 0.023 | -0.011 | 0.013 | 0.06 | 0 | -0.054 |
| NCAPD2 (UniProt Q15021) | 0.025 | 0.014 | 0.016 | -0.027 | -0.057 | 0.022 | -0.037 | -0.055 | 0.006 | 0.021 |
| MYO1C (UniProt O00159) | -0.016 | 0.039 | -0.012 | -0.042 | -0.046 | 0.101 | -0.025 | -0.018 | -0.019 | 0.028 |
| MYOM1 (UniProt P52179) | 0.015 | -0.082 | 0.021 | 0.049 | 0.123 | -0.356 | -0.185 | 0.088 | -0.086 | -0.163 |
| NCAPG (UniProt Q9BPX3) | -0.013 | 0.021 | 0.018 | -0.057 | -0.023 | 0.015 | -0.05 | -0.024 | 0.001 | -0.011 |
| MVB12A (UniProt Q96EY5) | -0.017 | 0.005 | -0.04 | 0.094 | -0.001 | 0.03 | 0.009 | -0.001 | 0.015 | 0.01 |
| OCRL (UniProt Q01968) | 0.168 | 0.014 | 0.04 | 0.018 | -0.057 | -0.032 | -0.074 | 0.049 | 0.027 | 0.019 |
| MYCBP (UniProt Q99417) | -0.001 | 0 | 0.16 | -0.003 | 0.044 | -0.007 | -0.589 (active) | 0.189 | 0.021 | 0.035 |
| NT5DC2 isoform 2 (UniProt Q9H857) | 0 | 0.069 | 0.001 | 0.011 | -0.028 | -0.01 | 0.034 | 0.03 | -0.017 | 0.117 |
| NIT2 (UniProt Q9NQR4) | -0.003 | 0.005 | -0.008 | 0.005 | -0.004 | -0.004 | 0.02 | -0.013 | -0.008 | -0.012 |
| MTFP1 (UniProt Q9UDX5) | -0.025 | 0.031 | 0.012 | 0.036 | 0.041 | 0.061 | -0.421 (active) | 0.041 | -0.042 | 0.004 |
| NUSAP1 (UniProt Q9BXS6) | 0.001 | 0.009 | -0.002 | 0.073 | 0.004 | -0.009 | -0.399 (active) | 0.189 | 0.019 | -0.001 |
| NUP93 (UniProt Q8N1F7) | -0.001 | 0.014 | 0.036 | -0.069 | -0.094 | 0.044 | -0.048 | -0.079 | 0.013 | 0.028 |
| NUP205 (UniProt Q92621) | 0.007 | 0.017 | 0.038 | -0.047 | -0.074 | 0.027 | -0.075 | -0.064 | 0.043 | 0.022 |
| NAT1 (UniProt P18440) | 0.04 | -0.003 | -0.104 | 0.003 | 0.009 | -0.012 | -0.149 | -0.014 | -0.001 | 0.078 |
| NCAPD3 (UniProt P42695) | -0.032 | 0.047 | 0.06 | -0.013 | -0.088 | 0.035 | 0.068 | -0.015 | 0.008 | 0.003 |
| NAP1L5 (UniProt Q96NT1) | -0.094 | 0.005 | 0.037 | 0.181 | -0.033 | 0.052 | 0.62 (active) | -0.205 | -0.15 | 0.08 |
| MYD88 isoform 6 (UniProt Q99836) | -0.031 | 0.01 | -0.002 | -0.042 | -0.075 | 0.022 | -0.009 | -0.013 | 0.009 | 0.05 |
| NUP188 (UniProt Q5SRE5) | -0.006 | -0.006 | 0.074 | -0.067 | -0.077 | 0.05 | -0.031 | -0.045 | 0.029 | 0.021 |
